Hits are enriched below; roughly 5.2% of the tested compounds scored in any of these assays.
Tau fibril ThT – blocks human tau fibril formation measured by thioflavin T; P10636; AID 1460; recombinant tau K18 P301L, heparin-induced fibrillization, ThT fluorescence; Potency, µM (highest dose often 57.4 µM), without a hit: top-dose activity, negative = inhibition, most hits filed as inhibitors; 270,000 tested, 2.1% active; note: potency is the fitted concentration of half-maximal effect; nearly all actives have a fitted effect of over 55% in size
Target sequence (P10636 561-689 P618L limits assumed): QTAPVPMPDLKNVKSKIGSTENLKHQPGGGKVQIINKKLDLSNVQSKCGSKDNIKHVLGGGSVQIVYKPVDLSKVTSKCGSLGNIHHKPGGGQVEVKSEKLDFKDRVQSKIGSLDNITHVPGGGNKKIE
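Tau K18 P301L fragment (15 uM unlabeled plus 0.24 uM Alexa 594-labeled) in 100 mM sodium acetate pH 7 with compound, fibrillization induced by 20 uM heparin for 6 hr at 37 C. Thioflavin T (30 uM) added, fluorescence read after 1 hr (ex 450, em 510 nm).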
Tau FP inhib – tau fibrillization inhibition (FP) | P10636 | K18 P301L tau heparin fibrillization, Alexa594 FP, 6 h | Potency, µM (doses to about 57.7 µM), for inactives: at the top dose activity, negative = inhibition, usual class: inhibitors | 280,000 tested, 0.39% active | AID 1468; note: potency is the fitted concentration of half-maximal effect; nearly all actives have a fitted effect of over 55% in size
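Human K18 P301L fragment (15 uM unlabeled plus 0.24 uM Alexa 594-labeled) in 100 mM sodium acetate pH 7 with compound, aggregation induced by 20 uM heparin for 6 hr at 37 C. ThT (30 uM) added for 1 hr, then Alexa 594 FP read.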
Tau fluor cs – counter-screen for tau fibril formation inhibitors. tau K18 P301L Alexa594 fluorescence, heparin fibrillization. AID 1463. 280,000 tested, 0.93% active. Potency, µM (doses to about 57.7 µM), for the others: at the top dose activity change, negative = decrease; note: potency is the fitted concentration of half-maximal effect; nearly all actives have a fitted effect of over 55% in size
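Human tau K18 P301L (15 uM unlabeled, 0.24 uM Alexa 594-labeled) in 100 mM sodium acetate pH 7 with 20 uM heparin, 6 hr at 37 C. ThT 30 uM added, 1 hr ambient; Alexa 594 FP and total fluorescence read at 555/632 nm.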
Sfp inh – Sfp phosphopantetheinyl transferase inhibition | Q9F4F7 | Biochemical Sfp PPTase activity, qHTS | Potency, µM, for inactives: largest response in the series, negative = inhibition, actives largely listed as inhibitors | 310,000 tested, 3.5% active;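 note: the enzyme is Sfp with the accession as filed and its product quenches rhodamine fluorescence; potency is the fitted concentration of half-maximal effect; 0% = enzyme reaction without inhibitor and -100% = no enzyme wells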
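Compounds were incubated with enzyme (final 15 nM) for 15 min at room temperature before substrate addition started the reaction. Fluorescence at 525 nm excitation, 598 nm emission was recorded immediately and after 30 minutes.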
FBPA coupling cs – inhibits coupling enzyme system, counter-screen for aldolase hits; coupling enzyme system counterscreen, AmpLite Red fluorescence; activity change, negative = inhibition, % at 58.2 µM, hits read low; 290,000 tested, 0.67% active; AID 2472; in the data active = activity change below about -30%
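First, compound is pin-transferred into glyceraldehyde-3-phosphate coupling-enzyme reagent at 57.5 uM final and held 10 min at RT. Next, substrate, coupling system and AmpLite Red are added. After 20 min RT, fluorescence (525/598 nm) is read.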
Starred values were filed as active, the others as inactive; u = inconclusive; x = no result shown; ! = not active in a repeat; [ ] = another dose, or the depositor's remark. Unless noted, calls come from the whole dose curve; as a rule, active = well fitted curve in the direction sought with a large enough effect; inconclusive = small, poorly fitted or top-dose-only effect, or another doubt; inactive = no such curve, though single readings can be large; an effect the other way counts as inactive or inconclusive. Unless noted, % is set by controls: 0 for no effect and ±100 for the full control effect.

SMILES	Tau fibril ThT	Tau FP inhib	Tau fluor cs	Sfp inh	FBPA coupling cs
CCC(=O)Nc1ccc(C(=O)N/N=C/c2c(C)[nH]c3ccccc23)cc1	11.2µM*	u	u	-3.5%	-0.4
COc1ccc(/C=N/NC(=O)c2ccc3ccccc3c2)cc1OS(=O)(=O)c1ccc(NC(C)=O)cc1	7.7%	12.6µM*	u	21.3%	3.7
CCCCNC(=O)c1ccc(NS(=O)(=O)c2ccc3[nH]c(=O)[nH]c3c2)cc1	x	x	x	-10.3%	x
COC1=C(Nc2ccccc2)C(=O)c2ccccc2C1=O	7.08µM*	u	u	-13.2%	-33.0*
O=C(O)c1ccc(-c2sc(Nc3ccccc3)n[n+]2-c2ccccc2)cc1	x	x	x	50.1µM*	2.4
CCOc1ccccc1N(C)C(=O)c1cc(S(=O)(=O)NCCc2ccc(Cl)cc2)ccc1F	-4.1%	12.5%	-11.9%	x	x
Cc1ccccc1CNC(=O)C(C)n1nc(C)n2c(cc3occc32)c1=O (stereo not given)	-14.2%	-2.5%	-17.3%	x	x
COc1ccc2c(c1)CCc1c(C(=O)Nc3c(C)nn(Cc4ccc(C)cc4)c3C)noc1-2	-9.8%	7.5%	-4.2%	x	x
CC(=O)Nc1ccc(NS(=O)(=O)c2c(Cl)cccc2Cl)cc1	-6.4%	-2.4%	-14.8%	79.4µM*	-4.7
COc1ccc(N=Nc2ccc(N)nc2N)cc1	2.51µM*	u	u	-11.7%	-2.9
O=C(CN1CCN(c2ccc(O)cc2)CC1)Nc1ccc(SC(F)F)cc1	u	10.8%	-29.6%	35.5µM*	-9.8
O=C(CSc1nc(=O)n(Cc2ccco2)c2c1CCC2)NCc1ccc(F)cc1	-2.3%	-7.3%	-7.5%	x	x
CCOC(=O)c1c(C)[nH]c(N=Nc2ccccc2C)c1C	5.01µM*	5.0%	u	3.7%	-4.4
Cc1cnc(NC(=O)/C=C/c2ccc(Br)o2)s1	-1.6%	-2.4%	2.0%	-26.6%	-0.3
Cc1ccc(NC(=O)CNCCCN2CCOCC2)cc1S(=O)(=O)N1CCCCC1	-4.0%	2.7%	-6.8%	79.4µM*	0.9
O=C(CSc1nc2ccc(NC(=O)c3ccccc3C(=O)O)cc2s1)Nc1c(Cl)cccc1Cl	x	x	x	-3.7%	-8.0
Cc1cc(=O)[nH]c(SCC(=O)Nc2cccc3ccccc23)c1C#N	-6.9%	9.1%	-4.3%	50.1µM*	-0.3
N#Cc1nc(/C=C/c2ccc(F)cc2)oc1N1CCCCCC1	-17.2%	0.2%	u	x	x
Cc1c(O)cc2n(c1=O)-c1ccccc1C2(C)C	-10.5%	-9.3%	-4.1%	15.3%	2.2
Cc1ccc(Cl)cc1N1CCN(CCNC(=O)Nc2ccc(Cl)cc2)CC1	-1.1%	12.6µM*	u	x	x
CCC1=C(c2ccc(C)cc2)S(=O)(=O)N=C1N1CCC(C(=O)Nc2ccccc2F)CC1	-6.6%	-0.9%	-13.4%	x	x
COC(=O)CCCC1=CC2=CC(=O)C(C)(OC(=O)c3cccs3)C(=O)C2=CN1Cc1ccccc1 (stereo not given)	12.6µM*!	u	-4.6%[11.6 µM]	13.3%	-13.2
CCN=C1S/C(=C/c2ccc(-c3ccc(F)cc3)o2)C(=O)N1CC	x	x	x	56.2µM*	-0.3
Cc1ccc(C)c(CN2C(=O)C3(c4ccccc42)N(c2ccc(Cl)cc2)C(=O)CS3(=O)=O)c1 (stereo not given)	-10.3%	u	-16.4%	x	x
CN(C)c1ccc(NC(=O)C2C3C=CC(C3)C2C(=O)O)cc1 (stereo not given)	x	x	x	50.1µM*	-8.1
SMILES	Tau fibril ThT	Tau FP inhib	Tau fluor cs	Sfp inh	FBPA coupling cs
Nc1ccc(S(=O)(=O)Nc2nc3ccccc3o2)cc1	x	x	x	50.1µM*	6.6
Cn1c2ccccc2c2cnn(CC(=O)Nc3ccccc3F)c(=O)c21	0.3%	-3.0%	3.3%	x	x
Cc1cccc(Nc2ccc3nonc3c2[N+](=O)[O-])c1C	x	x	x	13.0%	-0.2
O=C1C(Nc2cccc(O)c2)=C(N2CCCCC2)C(=O)c2ccccc21	14.1µM*	u	17.8µM*[quencher]	31.6µM*	-51.5*
C=CCSc1nc2c(c(=O)[nH]1)C(c1ccccc1)C(C#N)=C(N)O2 (stereo not given)	-4.5%	1.8%	-7.4%	6.1%	11.2
CCOc1ccc(S(=O)(=O)N2CCN(c3cccc(C(F)(F)F)c3)CC2)cc1OCC	-7.5%	-14.8%	-29.1%	x	x
O=C1CC(c2ccco2)CC(O)=C1C=Nc1cc(Cl)cc(Cl)c1 (stereo not given)	u	u	-21.0%	39.8µM*	-0.2
Cc1cc(C(=O)Nc2nnc(C(F)(F)F)s2)cs1	x	-1.5%	-15.1%	13.6%	-34.6*
COc1ccccc1N=Nc1nc(-c2ccccc2)c(-c2ccccc2)[nH]1	3.55µM*	3.2%	u	-3.4%	0.9
Cn1c(COc2ccccc2O)[n+](C)c2ccccc21	x	x	x	17.6%	2.1
O=C(NCc1ccccc1Cl)c1cc(-c2ccccc2)n[nH]1	10.2%	-10.7%	-25.1%	x	x
Cc1ccc(-c2nnc(Nc3ccc(S(N)(=O)=O)cc3)c3ccccc23)cc1S(=O)(=O)N1CCCCC1	5.5%	u	-21.6%	x	x
N#Cc1c(NC(=O)CCC(=O)O)sc2c1CCCCC2	20µM*	u	-12.6%	20µM*	-22.5
CC(=O)c1ccc(Nc2c3ccccc3cc3occc23)cc1	x	x	x	-15.7%	5.0
N#C/C(=C\c1ccc(N2CCOCC2)c([N+](=O)[O-])c1)c1nc2ccccc2[nH]1	5.01µM*	-7.2%	22.4µM*[quencher]	-8.9%	-5.0
COC(=O)c1c(C)sc(-c2c(-c3ccc4c(c3)OCCO4)[nH]c3c2c(=O)[nH]c(=O)n3C)c1O	-17.8%	u	u	x	x
OC1OC[C@H](O)[C@@H](O)[C@@H]1O (stereo not given in full)	x	x	x	1.2%	0.2
CCOC(=O)N1CCC(N2CCN(S(=O)(=O)c3ccc(Cl)cc3)CC2)CC1	-5.0%	0.6%	-1.0%	50.1µM*	-4.2
Cc1cc2nc(-c3cc(NC(=O)c4cc5ccccc5o4)ccc3Cl)oc2cc1C	4.7%	u	u	x	x
Cc1ccc(CN2COc3c(Cl)cc4c(-c5ccccc5)cc(=O)oc4c3C2)cc1	-0.9%	-9.6%	-11.8%	x	x
CCc1nnc(NC(=O)CSc2nc3c([nH]c4ccccc43)c(=O)n2-c2ccc(Cl)cc2)s1	5.0%	-12.0%	-13.0%	x	x
CN1CCc2c(sc(NC(=O)c3cc4cc([N+](=O)[O-])ccc4s3)c2C(N)=O)C1	2.24µM*	2.5%	u	-7.5%	0.1
COc1ccc(NC(=O)Cn2c(=O)n(Cc3ccccc3OC)c(=O)c3cccnc32)cc1Cl	20.3%	25.1µM*	-26.7%	x	x
CC1CCCCN1S(=O)(=O)c1ccc(NC(=O)c2cccc(-n3cnnn3)c2)cc1 (stereo not given)	9.2%	u	17.8µM*[quencher]	9.1%	-1.2

Assay outcomes deposited in PubChem by National Center for Advancing Translational Sciences (NCATS).
